The whole screen tested about 340,000 compounds, of which about 1,700 (0.5%) were called active.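 How the source made its calls: active means compounds whose inhibition of the agonist-driven luminescence signal at 20 µM reaches about 50% (limit read from the data); inactive means the rest.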 This excerpt belongs to a sample that is enriched for actives.
Biological target: C-C chemokine receptor type 6 (Homo sapiens) (UniProt P51684)
Assay: CCR6 receptor antagonists, primary screen, cell-based, CHO-K1, luminescence, beta-arrestin, uHTS (AID 493098);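 further: cells stimulated with CCL20 at 14 nM final; plate controls were DMSO with CCL20 for no effect and DMSO without agonist for full effect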
Details: CHO-K1 CCR6 PathHunter beta-arrestin, CCL20-stimulated, at 20 µM, active compounds read high

C-C chemokine receptor type 6 (Homo sapiens), sequence (P51684 whole entry, looked up): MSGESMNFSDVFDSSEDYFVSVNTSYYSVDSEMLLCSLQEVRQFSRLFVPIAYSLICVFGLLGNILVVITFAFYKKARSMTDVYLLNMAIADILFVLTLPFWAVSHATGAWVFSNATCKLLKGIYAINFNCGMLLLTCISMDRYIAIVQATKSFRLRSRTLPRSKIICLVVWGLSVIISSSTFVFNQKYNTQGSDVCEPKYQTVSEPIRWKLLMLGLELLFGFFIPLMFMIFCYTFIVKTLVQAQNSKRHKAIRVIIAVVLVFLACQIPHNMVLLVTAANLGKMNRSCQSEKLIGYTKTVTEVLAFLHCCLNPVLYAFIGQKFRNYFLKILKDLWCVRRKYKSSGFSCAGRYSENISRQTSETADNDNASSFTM

Row | SMILES | inhibition
1 | Cc1nn(C(C)CC(=O)O)c(C)c1C (stereo not given) | -5.98% (inactive)
2 | CCc1nccn1S(=O)(=O)c1cccc([N+](=O)[O-])c1 | 3.26% (inactive)
3 | CC1(C)CC[C@]2(C(=O)O)CC[C@]3(C)C(=CCC4[C@@]5(C)CC[C@H](O)C(C)(C)C5[C@H](O)C[C@]43C)[C@@H]2C1 (stereo not given in full) | -0.24% (inactive)
4 | COC(=O)c1ccc(NCC(=O)c2ccccc2)cc1 | 72.6% (active)
5 | Cc1ccc(C)c(OCCC(=O)OCC(=O)N2CCN(c3ccccc3)CC2)c1 | 20.8% (inactive)
6 | O=C(NC1=CC(=O)c2ccccc2C1=O)c1ccccc1 | 83% (active)
7 | CSCCC(NC(=O)COc1ccccc1)C(=O)OCCOc1ccc(Br)cc1 (stereo not given) | 12.1% (inactive)
8 | O=C(N/N=C/c1cc(Cl)cc([N+](=O)[O-])c1O)C(O)(c1ccccc1)c1ccccc1 | 54.2% (active)
9 | Cc1c(NC(=O)CSc2nnc(-c3cccnc3)n2N)c(=O)n(-c2ccccc2)n1C | 5.23% (inactive)
10 | CC(C)[C@H](NC(=O)N1CCn2c1nc1ccccc12)C(=O)NCCc1ccccc1 | 20.7% (inactive)
11 | O=c1[nH]c(CN2CCN(S(=O)(=O)c3ccc4c(c3)OCCO4)CC2)nc2sc3c(c12)CCCC3 | 10.3% (inactive)
12 | COc1cccc(/C=C2/SC(=S)N(CC(=O)NC3C=CS(=O)(=O)C3)C2=O)c1 (stereo not given) | -8.12% (inactive)
13 | O=C(O)c1ccc(NN=CC2=C(N3CCOCC3)/C(=C/c3ccccc3)CC2)cc1 | -7.52% (inactive)
14 | COc1cc(CN2CC(C)CC(C)C2)cc([N+](=O)[O-])c1O (stereo not given) | 5.99% (inactive)
15 | O=[N+]([O-])c1ccc(C=NN=Cc2ccc([N+](=O)[O-])cc2)cc1 | 9.6% (inactive)
16 | Cc1nnc(NC(=O)Cn2c(=O)sc3ccccc32)s1 | -5.17% (inactive)
17 | Cc1oc2c(c1C(=O)N1CCOCC1)C(=O)c1ccccc1C2=O | -12.2% (inactive)
18 | C#CCOc1ccc(/C=C2/C(=O)NN(c3ccccc3)C2=O)cc1OC | 12% (inactive)
19 | Cc1ccc(NC(=S)Nc2ccc(F)cc2)cc1 | -4.89% (inactive)
20 | Cc1nc2nc(SCC(=O)Nc3cccc(F)c3)[nH]c2cc1Br | -8.14% (inactive)
21 | CN(CC(=O)O)C(=O)c1ccccc1 | -10.2% (inactive)
22 | CCOc1ccc(NC(=O)COC(=O)C2CCC(=O)N2)c([N+](=O)[O-])c1 (stereo not given) | -15.3% (inactive)
23 | CC(OC(=O)CN1C(=O)c2ccccc2C1=O)C(=O)c1ccccc1 (stereo not given) | 6.02% (inactive)
24 | Cc1c(Cl)cccc1NC(=O)CSc1ccc(-c2cccnc2)nn1 | 12.9% (inactive)

Row | SMILES | inhibition
25 | COC(=O)c1cccc(N(C(=O)CNC(=O)c2cccs2)C(C(=O)NCC2CCCO2)c2ccc(OC)c(OC)c2)c1 (stereo not given) | -0.67% (inactive)
26 | Cc1nc(-c2ccc(F)cc2)c(CC(=O)Nc2cc(S(=O)(=O)N3CCCCC3)ccc2C)s1 | 5.08% (inactive)
27 | NC(=O)NC(CC(=O)NNC(=O)c1ccccn1)c1ccc(Cl)cc1 (stereo not given) | -16.2% (inactive)
28 | CCOC(=O)CCNC(=O)N1CCCC(C(=O)c2ccccc2SC)C1 (stereo not given) | -6.81% (inactive)
29 | CC(C)NC(=O)c1ccc(Sc2ccccc2)c([N+](=O)[O-])c1 | 10.2% (inactive)
30 | O=C(N/N=C/c1cc(Br)c(O)c([N+](=O)[O-])c1)C(O)(c1ccccc1)c1ccccc1 | 33.5% (inactive)
31 | CSc1nnc(NC(=O)c2nc(S(=O)(=O)Cc3ccc(C)cc3)ncc2Cl)s1 | -1.49% (inactive)
32 | O=[N+]([O-])c1ccccc1S(=O)(=O)Nc1cccc2cccnc12 | 54.6% (active)
33 | O=C(O)c1ccccc1/C=N/Nc1ccc(S(=O)(=O)Nc2ccc(Cl)cc2)cc1[N+](=O)[O-] | 46.4% (inactive)
34 | COc1ccc(C(=O)NC2CC2)cc1OC1CCN(C/C=C/c2ccccc2)CC1 | 3.46% (inactive)
35 | C/C(N)=C(\C#N)C(=O)NCCc1ccccn1 | 4.85% (inactive)
36 | CC(=O)N(C1=C(Cl)C(=O)c2ccccc2C1=O)c1ccc(C(=O)O)cc1 | 11.9% (inactive)
37 | O=S(=O)(Nc1cc(Cl)ccc1N1CCOCC1)c1ccccc1Cl | 17.2% (inactive)
38 | COc1ccc(NC(=O)CCCC(=O)c2ccccc2)cc1 | -6.21% (inactive)
39 | COc1cccc2sc(Nc3nc(C)c(C(C)=O)s3)nc12 | 52.1% (active)
40 | CCc1ccc(CNC(=O)C2CCCN(c3nc4ccccc4o3)C2)cc1 (stereo not given) | -4.97% (inactive)
41 | COC(=O)Cc1c(-c2[nH]c3ccccc3c2CC(=O)OC)[nH]c2ccccc12 | 85.9% (active)
42 | Cc1nc(C)c(-c2nnc(-c3cccc(S(=O)(=O)N(C)C)c3)o2)cc1C(=O)NN | 8.51% (inactive)
43 | O=C(/C=C/Sc1ncn[nH]1)c1ccc(Cl)cc1 | 31.6% (inactive)
44 | O=C(COC(=O)c1cc(S(=O)(=O)N2CCOCC2)ccc1Cl)NCCc1ccccc1 | 9.32% (inactive)
45 | CCN1CCC(O)(/C=C/c2ccc(C)cc2)C(C(=O)/C=C/c2ccc(C)cc2)C1 (stereo not given) | 63.6% (active)
46 | COc1cccc(OC)c1C(=O)NC(=S)Nc1ccc(N2CCOCC2)c(Cl)c1 | 8.18% (inactive)
47 | CCCC(C(=O)OCCN(CC)CC)(c1ccccc1)c1ccccc1 | 11.6% (inactive)
48 | O=C(CCl)NNc1cccc(Cl)n1 | 60.7% (active)

Row | SMILES | inhibition
49 | c1nc(COc2nsnc2N2CCOCC2)cs1 | -2.16% (inactive)
50 | O=c1ccc2c(-c3ccccc3S(=O)(=O)O)c3ccc(O)c(O)c3oc-2c1O | 64.6% (active)
51 | C/C(=N\NC(=O)Cc1ccc(Cl)cc1)c1ccccn1 | 102% (active)
52 | COc1cc(NS(=O)(=O)c2ccc3ccccc3c2)c2ncccc2c1 | 13.2% (inactive)
53 | O=S(=O)(c1ccc(NC(=S)NN=C(C2CC2)C2CC2)cc1)N1CCOCC1 | 15.7% (inactive)
54 | CCc1c(C)nc2c(-c3ccccc3)c(C)nn2c1Nc1ccc(NC(C)=O)cc1 | 4.32% (inactive)
55 | O=C(Nc1ccc(F)cc1)c1ccc(S(=O)(=O)NCc2cccnc2)cc1 | -1.15% (inactive)
56 | CCOC(=O)NC(C(F)(F)F)(C(F)(F)F)P(=O)(c1ccccc1)c1ccccc1 | 11.6% (inactive)
57 | COCC1CCCN(Cc2cn[nH]c2-c2cc3ccccc3o2)C1 (stereo not given) | 7.28% (inactive)
58 | Cc1cccc(CS(=O)(=O)c2ncc(Cl)c(C(=O)Nc3ccc(F)cc3)n2)c1 | 79.4% (active)
59 | NS(=O)(=O)c1cc(C(=O)OCC(=O)NNC(=O)c2ccccc2)ccc1Cl | 0.62% (inactive)
60 | O=S(=O)(Nc1ncccn1)c1ccc(NS(=O)(=O)c2cccc(Cl)c2Cl)cc1 | 9.31% (inactive)
61 | C=CCC(C(=O)c1ccccc1)[N+](C)(C)CC=C (stereo not given) | -0.91% (inactive)
62 | CCCOC(=O)c1c(NC(=O)c2cnn3c2NC(c2ccccc2)CC3C(F)(F)F)sc2c1CCCC2 (stereo not given) | 8.83% (inactive)
63 | CCN(CC)C(=O)CSc1nnc(CNc2ccc(F)cc2)n1Cc1ccco1 | 6.14% (inactive)
64 | CSCCC(NC(=O)COc1ccccc1)C(=O)OCC(=O)c1cc2ccccc2o1 (stereo not given) | 59.6% (active)
65 | COc1ccc(CS(=O)/C(Cl)=C(/Cl)C(=O)Nc2ccc(OC)nc2)cc1 (stereo not given) | 95.4% (active)
66 | Cc1nc2cc(C(F)(F)F)ccc2n1CCNc1nc(-c2cc(Cl)c(N)c(Cl)c2)cs1 | 6.34% (inactive)
67 | CC(C)OC(=O)CN1C(=O)C(=O)c2ccccc21 | 108% (active)
68 | Cc1cc(C(=O)N2CCC(C(=O)O)CC2)c(C(F)(F)F)o1 | 4.3% (inactive)
69 | COc1ccc(OC(C)C(=O)Nc2cccnc2)cc1 (stereo not given) | 9.87% (inactive)
70 | COc1ccc(OC)c(-c2csc(NC(=O)C3=NNC(=O)CC3)n2)c1 | -1% (inactive)
71 | Cc1ccc(Cn2c(C)c3cnn(CC(=O)NCc4ccccn4)c(=O)c3c2C)cc1 | -8.58% (inactive)
72 | C/C(N)=C(/C#N)C(=O)COC(=O)C1=NN(c2ccccc2)C(=O)CC1 | 7.03% (inactive)

Row | SMILES | inhibition
73 | Cc1cccc(CSc2ccc(-c3cccs3)nn2)c1 | 7.33% (inactive)
74 | CC1CN(Cc2ccco2)C(=S)N(c2ccccc2)C1=O (stereo not given) | 9.82% (inactive)
75 | COC(=O)c1sc(-c2ccc(C(C)(C)C)cc2)cc1NC(=O)/C=C/C(=O)O | -1.25% (inactive)
76 | CN1CCN(/N=C2/C(=O)Nc3ccc([N+](=O)[O-])cc32)CC1 | 7.16% (inactive)
77 | COc1ccc(C(=O)NCc2ccccc2C)cc1S(=O)(=O)NC1CCCC1 | 2.68% (inactive)
78 | S=c1[nH]nc(/C=C/c2ccccc2)o1 | -11.1% (inactive)
79 | COc1ccc(-c2csc(Cc3nc(O)cs3)n2)cc1 | 68.3% (active)
80 | O=[N+]([O-])c1cc(Cl)cc(/C=N/NC(=S)Nc2cc(S(=O)(=O)N3CCOCC3)ccc2Cl)c1O | 63.1% (active)
81 | COC(=O)c1ccc(NC(=S)NN2CCOCC2)cc1 | 1.46% (inactive)
82 | CCC(C)N1C(=O)S/C(=C/c2ccc(Sc3nc4ccccc4[nH]3)o2)C1=O (stereo not given) | 15.6% (inactive)
83 | CCOC(=O)CN1C(=O)C(=O)c2cc(C)ccc21 | 15.8% (inactive)
84 | O=[N+]([O-])/C=C/c1ccc2c(ccn2Cc2ccccc2)c1 | 91.2% (active)
85 | CCCOC(=O)Cc1c(O)c2ccccc2[nH]c1=O | -17.8% (inactive)
86 | COc1ccc(NC(=O)COC(=O)c2ccc(NS(=O)(=O)/C=C/c3ccccc3)cc2)cc1 | 21.3% (inactive)
87 | S=C(NCCc1ccccc1)NCC1CCCO1 (stereo not given) | 8.39% (inactive)
88 | COc1ccc(NC(=O)CC(NC(C)c2ccccc2)C(=O)O)cc1 (stereo not given) | 0.17% (inactive)
89 | Cc1c(O)c(C)c2c(c1O)C(=O)C[C@@H](c1ccccc1)O2 | 14.4% (inactive)
90 | NC(=O)C1(Nc2ccc([N+](=O)[O-])cc2)CCCC1 | 4.74% (inactive)
91 | CCOC(=O)c1cnc(Nc2nc3ccccc3o2)nc1CSC(=S)N1CCCCC1 | 66.8% (active)
92 | Cc1cc(C)cc(OCC(=O)NNC(=O)CCN2C(=O)c3ccccc3C2=O)c1 | 10.7% (inactive)
93 | Cn1ncc(N2CCN(S(=O)(=O)c3ccc(Br)cc3)CC2)c(Cl)c1=O | 6.7% (inactive)
94 | Cc1cc(C)nc(S/C=C/C(=O)c2ccccc2)n1 | 54.2% (active)
95 | CSCCC(NC(=O)COc1ccccc1)C(=O)OCc1ccc(Cl)cc1 (stereo not given) | -15.3% (inactive)

— PubChem BioAssay AID493098 (Sanford-Burnham Center for Chemical Genomics, 2011)
